The text below walks through data of PubChem BioAssay.

For one experiment, the target named is Albumin (Bos taurus) (UniProt P02769). The experiment in a line: compounds binding labelled BSA control protein – biochemical, small-molecule microarray, Alexa647 label, 635/667 nm fluorescence, artefact control for SMM control protein annotation, profiling panel (AID 1118).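 Further: score merges 667 nm emission intensity and signal-to-noise per printed compound spot.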 The conditions noted are these: BSA-A647 binding, fluorescence 635 nm, higher = more signal.
Albumin (Bos taurus), sequence (P02769 whole entry, looked up): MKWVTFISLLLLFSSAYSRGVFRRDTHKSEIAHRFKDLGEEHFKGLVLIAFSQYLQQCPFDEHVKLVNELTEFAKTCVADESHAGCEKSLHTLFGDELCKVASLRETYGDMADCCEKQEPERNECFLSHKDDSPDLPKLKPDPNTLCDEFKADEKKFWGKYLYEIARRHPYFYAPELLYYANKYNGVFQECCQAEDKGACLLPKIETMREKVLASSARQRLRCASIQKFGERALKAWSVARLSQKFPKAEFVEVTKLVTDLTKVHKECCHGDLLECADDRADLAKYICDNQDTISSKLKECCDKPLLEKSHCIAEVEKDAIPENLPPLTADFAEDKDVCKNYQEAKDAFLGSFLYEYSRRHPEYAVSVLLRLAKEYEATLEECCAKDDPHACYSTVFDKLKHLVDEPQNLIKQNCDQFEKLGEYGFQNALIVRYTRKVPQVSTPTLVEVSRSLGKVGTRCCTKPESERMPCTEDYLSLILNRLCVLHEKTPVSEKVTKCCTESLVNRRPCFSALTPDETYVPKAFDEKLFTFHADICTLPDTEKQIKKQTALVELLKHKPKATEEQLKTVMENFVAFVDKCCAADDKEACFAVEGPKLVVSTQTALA

A short description of experiment [1]: probe aXIP binding to arrayed compounds – biochemical, NeuroSMM set, 635/667 nm fluorescence, primary screen (AID 1119).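 Further: probe is the protein aXip251-270 applied at 1 µg/mL to compound-printed slides; binding of probe to printed compounds measured as 667 nm fluorescence plus signal to noise.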 The conditions noted are these: small-molecule microarray, higher = more signal, called active from +8 up or from −8 down.
A short description of experiment [2]: probe aNOTCH3 binding on compound microarray – biochemical, small-molecule microarray, 635/667 nm fluorescence, primary screen (AID 1120).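 Further: probe is a biotin-tagged antibody raised against NOTCH3 rather than NOTCH3 protein; score merges spot fluorescence near 667 nm with spot signal to noise.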 The conditions noted are these: higher = more signal.
The nature of experiment [3]: probe aNOTCH2 binding on compound microarray – biochemical, small-molecule microarray, 635/667 nm fluorescence, primary screen (AID 1121).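 Further: score merges feature fluorescence read at 667 nm with its signal to noise.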 The following applies: higher = more signal.
Experiment [4] has as its target Carbonic anhydrase 2 (Homo sapiens) (UniProt P00918). The experiment in a line: compounds binding carbonic anhydrase 2 – biochemical, small-molecule microarray, Alexa647-labelled CAII, profiling panel (AID 1122). The conditions noted are these: CAII-A647 binding fluorescence, higher = more signal.
The nature of experiment [5]: COS7 lysate on small-molecule microarray, probe aHis, 635 nm (AID 1123).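 Further: z-score combines 667nm fluorescence intensity with signal-to-noise per printed compound spot.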 The following applies: COS7 cell lysate, fluorescence, higher = more signal.
Experiment [6] in a line: probe aLAP1 signal on lysate-treated microarray – cell lysate, small-molecule microarray, COS7 lysate, primary screen (AID 1124).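 Further: lysate comes from COS7 cells expressing LAP1 and is applied at 0.3 µg/mL; score merges spot fluorescence near 667 nm with signal-to-noise over triplicate slides.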 The following applies: probe aLAP1, fluorescence, higher = more signal.
A further experiment relates to Sam68 (KHDRBS1). The experiment in a line: compounds binding KHDRBS1 protein – biochemical, small-molecule microarray, 635 nm fluorescence, primary screen (AID 1125).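 Further: score merges 667 nm channel intensity with signal to noise over triplicate slides.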 The following applies: higher = more signal.
The test system of experiment [7] is Chordin-like protein 2 (CHRDL2). The experiment in a line: compounds binding chordin-like 2 – biochemical, small-molecule microarray, 635 nm fluorescence, primary screen (AID 1126).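 Further: printed compound slides probed with Chrdl2 protein at 4 µg/mL for 1 h at 4 C; score merges 667 nm emission intensity with signal to noise over three replicate slides.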 The following applies: fluorescence 635 nm, higher = more signal.
The target in experiment [8] is Concanavalin-A (Canavalia ensiformis) (UniProt P02866). The experiment can be described thus: compounds binding concanavalin A lectin – biochemical, small-molecule microarray, Alexa647 label, 635 nm, artefact control for SMM control protein annotation, primary screen (AID 1127).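 Further: z combines 667 nm emission intensity with signal-to-noise across three replicate slides.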 The following applies: ConA-A647 binding fluorescence, higher = more signal.
Concanavalin-A (Canavalia ensiformis), sequence (P02866 whole entry, looked up): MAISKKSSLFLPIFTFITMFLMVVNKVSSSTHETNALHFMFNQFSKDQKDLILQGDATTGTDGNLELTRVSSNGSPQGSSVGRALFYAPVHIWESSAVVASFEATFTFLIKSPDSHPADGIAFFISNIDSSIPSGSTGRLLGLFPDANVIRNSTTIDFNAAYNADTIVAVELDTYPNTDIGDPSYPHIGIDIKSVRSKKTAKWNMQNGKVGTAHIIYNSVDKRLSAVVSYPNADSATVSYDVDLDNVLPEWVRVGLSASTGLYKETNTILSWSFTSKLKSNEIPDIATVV

Calls of active or inactive are those of the source.

Regarding `CCOC(=O)CCN1C(=O)[C@H]2[C@H]3[C@H](O)[C@H](O)CC(=NOCC(C)C)[C@H]3CC[C@H]2C1=O`, the composite z-score with Albumin (Bos taurus) is 0.345; in experiment [2] it was -0.0377; in experiment [3] it was -0.14; in [4], -0.278; in [5] it was 0.163; in experiment [6], 0.528. Besides, the composite z-score with Sam68 (KHDRBS1) is -0.353; in experiment [7], 0.433; in [8] it was 0.0589. Moreover, the composite Z-score in experiment [1] is 0.636 (inactive).

For the compound `CCOC(=O)[C@H](Cc1ccccc1)NC(=O)CCC1CC(OC(=O)NCc2cccc3ccccc23)CC2(CCCC(COC(=O)NCC(c3ccccc3)c3ccccc3)O2)O1` (stereo not given in full), the composite z-score was 0.313 in the experiment with Albumin (Bos taurus); 0.062 in experiment [2]; -0.169 in experiment [3]; 0.394 in experiment [4]; 0.468 in experiment [5]; -0.0448 in experiment [6]. For the same compound, the composite z-score with Sam68 (KHDRBS1) worked out at 0.914; in [7] it was 0.203; in experiment [8], 0.256. Moreover, the composite Z-score in [1] is 0.793 (inactive).

As for `CO[C@@H]1COC(=O)[C@@H]2CCCN2C(=O)[C@@H](C)COC(=O)CC=C[C@H]1C`, the composite z-score is 0.0417 with Albumin (Bos taurus); -0.0362 in experiment [2]; -0.14 in experiment [3]; 0.299 in experiment [4]; 0.148 in experiment [5]; 0.0496 in experiment [6]. Further, the composite z-score with Sam68 (KHDRBS1) was determined as 1.2; in experiment [7], 0.695; in experiment [8], 0.325. For the same compound, the composite Z-score in experiment [1] was -0.235 (inactive).

In the case of `C#CCCCON=C1C[C@@H](O)[C@@H](O)[C@@H]2[C@@H]3C(=O)N(C(C)(C)C)C(=O)[C@@H]3CC[C@@H]12`, the composite z-score with Albumin (Bos taurus) was 0.0601; in experiment [2] it was 0.0137; in experiment [3] it was -0.123; in [4], -0.219; in experiment [5] it was 0.496; in experiment [6], 0.485. Besides, the composite z-score was -0.161 in the experiment with Sam68 (KHDRBS1), 0.888 in [7] and -0.616 in experiment [8]. Besides, the composite Z-score in experiment [1] was -0.0448 (inactive).

Regarding `CO[C@H]1COC(=O)[C@@H](C)COC(=O)[C@H](COCc2ccccc2)NC(=O)CC=C[C@H]1C`, the composite z-score was -1.04 with Albumin (Bos taurus); -0.0077 in [2]; -0.135 in experiment [3]; -0.551 in experiment [4]; -1.73 in experiment [5]; -0.81 in experiment [6]. The composite z-score in the experiment with Sam68 (KHDRBS1) was -1.17; in [7], 1.22; in [8], -3.77. Moreover, the composite Z-score in experiment [1] is 2.09 (inactive).

In the case of `COC(=O)[C@@H]1CC[C@H](C)[C@@H](c2ccc(C)cc2)N1C(=O)c1ccc(C=NO[C@@H](C)c2cn([C@H](CO)Cc3ccccc3)nn2)cc1`, the composite z-score in the experiment with Albumin (Bos taurus) was 0.597; in experiment [2] it was 0.217; in experiment [3] it was -0.09; in [4], 0.097; in experiment [5] it was 1.2; in experiment [6], -0.151. Further, the composite z-score with Sam68 (KHDRBS1) is 1.32; in experiment [7], 0.892; in experiment [8] it was 0.81. In [1], the composite Z-score was -0.222 (inactive).

For the compound `Cn1c(=O)n2n(c1=O)[C@H]1[C@H](O)[C@@H]3O[C@@H]3C(=O)[C@H]1CC2`, the composite z-score with Albumin (Bos taurus) is -0.161; in [2], -0.172; in experiment [3], -0.124; in experiment [4], -0.0126; in experiment [5], -0.0596; in [6] it was 0.0837. Besides, the composite z-score stood at 0.327 in the experiment on Sam68 (KHDRBS1), 0.387 in experiment [7] and 0.513 in experiment [8]. Also, the composite Z-score in [1] is -0.301 (inactive).

Take `COC(=O)[C@H](C)NC(=O)CCC1CC(OC(=O)NCCc2ccc(F)cc2)CC2(CCCC(COC(=O)NCCC(C)C)O2)O1` (stereo not given in full): the composite z-score was 0.828 with Albumin (Bos taurus); -0.0262 in [2]; 0.128 in experiment [3]; 0.325 in [4]; 0.834 in [5]; -0.234 in [6]. For the same compound, the composite z-score in the experiment with Sam68 (KHDRBS1) turned out to be 0.36; in [7], 0.0905; in experiment [8], 0.0934. The composite Z-score in [1] is 0.443 (inactive).

In the case of `CSCC[C@@H]1NC(=O)CC=C[C@@H](C)COC(=O)[C@@H](C)COC1=O`, the composite z-score with Albumin (Bos taurus) was -1.1; in experiment [2] it was -0.155; in experiment [3], -0.175; in experiment [4], -0.762; in experiment [5], -1.1; in experiment [6] it was 0.145. Also, the composite z-score with Sam68 (KHDRBS1) was -0.399; in experiment [7], 0.683; in experiment [8], -2.02. Also, the composite Z-score in experiment [1] is 0.517 (inactive).

Regarding `C=CC[C@@H]1C=C[C@H](ON=C2[C@H]3CCn4c(=O)n(-c5ccccc5)c(=O)n4[C@H]3[C@H](O)[C@@H]3O[C@H]23)[C@@H](CO)O1`, the composite z-score in the experiment with Albumin (Bos taurus) is 0.127; in [2] it was -0.172; in [3] it was -0.101; in [4], 0.256; in [5] it was -0.143; in experiment [6], -0.208. The composite z-score was -0.862 with Sam68 (KHDRBS1), 0.564 in experiment [7] and 0.535 in experiment [8]. Moreover, the composite Z-score in [1] is -0.227 (inactive).

As for `CCOC(=O)[C@H](CC(C)C)NC(=O)CCC1CC(OC(=O)NCCc2ccc(F)cc2)CC2(CCCC(COC(=O)NCC3CCCCC3)O2)O1` (stereo not given in full), the composite z-score with Albumin (Bos taurus) was 0.424; in experiment [2], 0.119; in [3] it was -0.203; in experiment [4] it was 0.255; in experiment [5] it was 2.11; in [6] it was 0.0165. In addition, the composite z-score with Sam68 (KHDRBS1) stood at 0.986; in [7] it was 0.618; in experiment [8], 1.07. Moreover, in experiment [1], the composite Z-score is 0.2 (inactive).

As for `C=COC[C@@H]1CN2[C@@H](CC[C@@H](C)[C@@H]2c2ccc(Br)cc2)C(=O)O1`, the composite z-score in the experiment with Albumin (Bos taurus) is 0.0494; in experiment [2], -0.161; in experiment [3], -0.14; in experiment [4], 0.0173; in experiment [5], 0.043; in experiment [6], 0.008. Besides, the composite z-score with Sam68 (KHDRBS1) was -0.0284; in [7], 0.407; in experiment [8], -0.563. The composite Z-score in experiment [1] was 0.686 (inactive).

`CCOC(=O)[C@H](CC(C)C)NC(=O)CCC1CC(OC(=O)NCc2ccc3c(c2)OCO3)CC2(CCCC(COC(=O)NCC(c3ccccc3)c3ccccc3)O2)O1` (stereo not given in full): the composite z-score is 0.23 with Albumin (Bos taurus); 0.0876 in [2]; -0.147 in [3]; 0.538 in experiment [4]; 0.674 in [5]; -0.144 in [6]. The composite z-score worked out at 0.714 in the experiment on Sam68 (KHDRBS1), 0.0432 in experiment [7] and 1.09 in [8]. Moreover, the composite Z-score in [1] was 0.142 (inactive).

Take `CC(C)(C)N1C(=O)[C@H]2[C@H]3[C@H](O)[C@H](O)CC(=O)[C@@H]3CC[C@H]2C1=O`: the composite z-score with Albumin (Bos taurus) is 0.061; in [2], -0.0918; in experiment [3] it was 0.0811; in experiment [4] it was 0.113; in experiment [5], 0.113; in [6], 0.102. Further, the composite z-score in the experiment on Sam68 (KHDRBS1) stood at 0.0236; in experiment [7], 0.265; in experiment [8], 0.395. The composite Z-score in experiment [1] is 0.302 (inactive).

With `CC(=O)OC[C@H]1O[C@H](CCON=C2[C@H]3CCn4c(=O)n(-c5ccccc5)c(=O)n4[C@H]3[C@H](O)[C@@H]3O[C@H]23)C=C[C@@H]1OC(C)=O`, the composite z-score with Albumin (Bos taurus) was 0.378; in [2] it was 0.348; in experiment [3], 0.088; in experiment [4], 0.127; in experiment [5], 0.343; in experiment [6], -0.0654. Besides, the composite z-score in the experiment with Sam68 (KHDRBS1) was 0.283; in experiment [7] it was 0.47; in experiment [8] it was -0.0333. For the same compound, in experiment [1], the composite Z-score is 0.22 (inactive).

As for `CC(C)=CCCC(C)=CCON=C1C[C@@H](O)[C@@H](O)[C@@H]2[C@@H]3C(=O)N(C[C@@H]4CCCO4)C(=O)[C@@H]3CC[C@H]12`, the composite z-score with Albumin (Bos taurus) is 0.816; in experiment [2] it was 0.121; in experiment [3], -0.0651; in experiment [4] it was 0.22; in experiment [5] it was 0.401; in [6], -0.592. In addition, the composite z-score was 1.3 with Sam68 (KHDRBS1), 1.3 in [7] and 1.13 in experiment [8]. In addition, the composite Z-score in experiment [1] is 0.365 (inactive).

For the compound `Cc1ccc(S(=O)(=O)OC[C@H]2CN3[C@H](c4ccc(Br)cc4)[C@@H](C)CC[C@H]3C(=O)O2)cc1`, the composite z-score was 0.122 in the experiment with Albumin (Bos taurus); -0.0918 in experiment [2]; -0.147 in [3]; 0.366 in [4]; 0.393 in experiment [5]; 0.0759 in experiment [6]. In addition, the values for the composite z-score (with Sam68 (KHDRBS1); in experiment [7]; in experiment [8]) were 0.893, 0.0388 and 0.818, respectively. Moreover, the composite Z-score in experiment [1] was -0.446 (inactive).
